Results from PubChem BioAssay (NCI).
About 79,000 compounds went through this panel and 15% of them were active in at least one assay; those are over-represented in the sample as a whole. Unmarked numbers belong to inactive results. No stated cut-off is given here; in the data, active means growth inhibition above about 70%; inactive means the rest.

Test: NCI Yeast Anticancer Drug Screen. Data for the bub3 strain (AID 167)
Settings: S. cerevisiae bub3 mutant strain, at 50.0 µM, active compounds read high
Outline: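 Growth of a checkpoint-deficient yeast mutant is measured after compound exposure. Values represent inhibition relative to vehicle.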

Going from `CC1(c2ccc(C(O)c3ccccc3)s2)OCCO1` (centres undefined) to `CC(C)(O)c1cc(=O)n(-c2ccccc2)[nH]1`, the growth inhibition falls from 11.4% to -18%.

Going from `CCCCCCC(O)C/C=C/CCCCCC/C(C(=O)OC)=C(/O)C(=O)OCC` (centres undefined) to `CCCCCCCCCCCCCCCCCC(=O)Oc1ccc(OCc2ccccc2)cc1`, the growth inhibition falls from -6.7% to -11.4%.

Going from `CCCCCc1c(-c2n[nH]c(C)c2CCCCC)n[nH]c1C` to `Cc1cccc(CCSCCc2cccc(C)[n+]2[O-])[n+]1[O-]`, the growth inhibition rises from -31.6% to 0.8%.

Compared with `O=C(Nc1ccc(Cl)cc1)OC(C(=O)c1ccccn1)c1ccccn1` (centres undefined), `O=C(Nc1ccccc1)c1ccccc1C(O)(c1ccccc1)c1ccc(Cl)cc1` (centres undefined) is higher in growth inhibition: 7.1% for the first, 52% for the second.

Compared with `O=C(Cc1ccccc1)OCC(=O)c1ccc(-c2ccccc2)cc1`, `COc1ccccc1NC(=O)CC(=O)N1N=C(N2c3ccccc3Sc3ccccc32)CC1c1ccccc1` (centres undefined) is lower in growth inhibition: 19.1% for the first, 12.4% for the second.

First: CCOC(=O)C1/C(=N\N=C2\c3c(nnp3N(CCOS(C)(=O)=O)CCOS(C)(=O)=O)C(C(=O)OCC)C(c3ccc(OC(C)=O)cc3)C2C(=O)OCC)c2c(nnp2N(CCOS(C)(=O)=O)CCOS(C)(=O)=O)C(C(=O)OCC)C1c1ccc(OC(C)=O)cc1 (centres undefined)
Second: N#Cc1c2c(c(-c3cccs3)n(C3OC(CO)C(O)C(O)C3O)c1=S)CCc1ccccc1-2 (centres undefined)
The growth inhibition of the first is higher: 10.3% for the first, 0.8% for the second.

Compared with `Nc1nc(N)nc(CC(=O)O)n1`, `CN(C)C=Nc1c(Br)cc(Br)c2nonc12` is lower in growth inhibition: -14.7% for the first, -22.9% for the second.
